# High-throughput results (PubChem)
# Shown are actives, neighbours in structure and some others; about 11% of the full set was active somewhere.
# G9a inh = G9a (human) methyltransferase inhibition | G9a H3K9 monomethylation, AlphaScreen, 2 h | Potency, µM (titrated, usually from 102 µM), for the others: at the highest dose activity, negative = inhibition, actives largely listed as inhibitors | 8.8% of 350,000 active | AID 504332; note: potency is the fitted concentration of half-maximal effect; nearly all actives have a fitted effect of over 75% in size
# Target sequence (Q96KQ7 913-1193 limits assumed): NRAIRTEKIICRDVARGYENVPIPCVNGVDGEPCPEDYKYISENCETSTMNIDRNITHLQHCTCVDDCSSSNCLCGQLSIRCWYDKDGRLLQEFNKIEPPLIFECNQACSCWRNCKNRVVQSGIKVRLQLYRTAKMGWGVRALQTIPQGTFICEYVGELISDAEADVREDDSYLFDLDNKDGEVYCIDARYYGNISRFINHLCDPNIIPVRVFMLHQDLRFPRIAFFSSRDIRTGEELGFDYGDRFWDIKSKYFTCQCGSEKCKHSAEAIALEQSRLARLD
#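 Compounds were preincubated with 20 nM G9a for 15 min, after which biotinylated H3K9 peptide (500 nM) and SAM (20 uM) started a 2 h room-temperature reaction. Monomethylated product was quantified by antibody-based AlphaScreen chemiluminescence.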
# Sfp PPTase inh = inhibitors of Bacillus subtilis Sfp phosphopantetheinyl transferase | Q9F4F7 | Biochemical Sfp PPTase activity, qHTS | Potency, µM, inactives show largest response in the series, negative = inhibition, actives largely listed as inhibitors | 3.5% of 310,000 active;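 note: the enzyme is Sfp with the accession as filed and its product quenches rhodamine fluorescence; potency is the fitted concentration of half-maximal effect; 0% = enzyme reaction without inhibitor and -100% = no enzyme wells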
#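 Fluorescence-quenching assay with 15 nM Sfp, 5 uM rhodamine-CoA and 12.5 uM BHQ-2-labelled ybbR peptide in pH 7.6 Hepes/MgCl2 buffer. Enzyme was pre-incubated with compound for 15 min at room temperature. Rate was taken from the 30-min fluorescence change (525/598 nm).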
# Tau fibril ThT = blocks human tau fibril formation measured by thioflavin T. AID 1460. recombinant tau K18 P301L, heparin-induced fibrillization, ThT fluorescence. P10636. Potency, µM (titrated, usually from 57.4 µM), without a hit: at the highest dose activity, negative = inhibition, usual class: inhibitors. 2.1% of 270,000 active; note: potency is the fitted concentration of half-maximal effect; nearly all actives have a fitted effect of over 55% in size
# Target sequence (P10636 561-689 P618L limits assumed): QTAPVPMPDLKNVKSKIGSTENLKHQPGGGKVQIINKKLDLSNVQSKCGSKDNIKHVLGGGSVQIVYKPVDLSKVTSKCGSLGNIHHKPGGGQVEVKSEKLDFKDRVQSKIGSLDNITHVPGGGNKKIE
#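 Aggregation was driven by heparin (20 uM final) acting on recombinant tau […] bearing P301L in 100 mM sodium acetate pH 7; fibrils were detected with Thioflavin T.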
# Coupling enz = counter-screen for Giardia aldolase inhibitors: coupling enzyme system | activity change, negative = inhibition, % at 58.2 µM, hits read low | coupling enzyme system counterscreen, AmpLite Red fluorescence | 0.67% of 290,000 active; in the data active = activity change below about -30%
#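 Activity here indicates interference with the coupling reaction, not aldolase inhibition. Compounds at 57.5 uM final met coupling enzymes for 10 min at RT; substrate and AmpLite Red detection followed, with a 525/598 nm fluorescence read after 20 min.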
# Tau FP inhib = inhibitors of human tau fibril formation | K18 P301L tau heparin fibrillization, Alexa594 FP, 6 h | Potency, µM (highest dose often 57.7 µM), for inactives: top-dose activity, negative = inhibition, usual class: inhibitors | 0.39% of 280,000 active | P10636 | AID 1468; note: potency is the fitted concentration of half-maximal effect; nearly all actives have a fitted effect of over 55% in size
#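 K18 P301L tau (15 uM unlabeled/0.24 uM Alexa 594-labeled, final) + compound + heparin 20 uM final; 100 mM NaOAc pH 7; 6 hr 37 C; ThT 30 uM final added, 1 hr RT; FP ex 555/em 632 nm.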
# Tau fluor cs = counter-screen for tau fibril formation inhibitors | tau K18 P301L (four-repeat tau fragment) Alexa594 fluorescence, heparin fibrillization | Potency, µM (doses to about 57.7 µM), for the others: top-dose activity change, negative = decrease | 0.93% of 280,000 active | AID 1463; note: potency is the fitted concentration of half-maximal effect; nearly all actives have a fitted effect of over 55% in size
#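 Human K18 P301L tau (15 uM unlabeled plus 0.24 uM Alexa 594-labeled, final) in 100 mM sodium acetate pH 7 was mixed with compound and 20 uM heparin and incubated 6 hr at 37 C.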
# The depositor's hits bear a star; ? = inconclusive; . = no result shown; ! = not confirmed by another sample; [ ] = dose if it differs, or a comment. Unless noted, calls come from the whole dose curve; as a rule, active = well fitted curve in the direction sought with a large enough effect; inconclusive = small, poorly fitted or top-dose-only effect, or another doubt; inactive = no such curve, though single readings can be large; an effect the other way counts as inactive or inconclusive. Unless noted, % is set by controls: 0 for no effect and ±100 for the full control effect.
SMILES,G9a inh,Sfp PPTase inh,Tau fibril ThT,Coupling enz,Tau FP inhib,Tau fluor cs
CCOc1cc(-c2cc(-c3ccc(C)o3)nc(N)c2C#N)ccc1O,39.8µM*,-6.7%,-18.9%,2.9,8.8%,-20.8%
Cc1ccccc1NC(=O)CC1SC(=NC2CCCCC2)NC1=O (centres undefined),-26.7%[59 µM],-13.5%,-6.5%,0.6,4.9%,-4.4%
N#Cc1ccc(C(=O)NC2=NCCS2)cc1,39.8µM*,16.3%,.,2.0,.,.
C=CC1=C2C=C(C3CC3)N(CCCCO)C=C2C(=O)C(C)(OC(=O)c2ccco2)C1=O (centres undefined),.,9.7%,?,-42.4*,?,-9.0%[11.6 µM]
Nc1nc(-c2cccc(Br)c2)cs1,?,-18.6%,?,0.8,-3.0%,-18.6%
O=C(Nc1ccccc1)Nc1ncc([N+](=O)[O-])s1,44.7µM*,-5.6%,17.8µM*,-3.1,0.6%,?
O=C(NCCSCc1c(F)cccc1Cl)c1ccco1,-41.3%,-21.9%,-4.9%,-6.1,-11.7%,-15.0%
CCOC(=O)N1CCC(NC(=O)c2cnn(-c3ccc(F)cc3F)c2C2CCN(C(=O)OC(C)(C)C)CC2)CC1,-4.1%[59 µM],.,-9.1%,.,-10.0%,-8.5%
Nc1nc(-c2ccc(F)cc2)cs1,44.7µM*,9.4%,-6.9%,1.6,11.8%,2.4%
O=C(Cc1cccs1)NCc1ccccc1,8.0%[59 µM],21.1%,13.8%,0.2,2.9%,9.9%
COc1ccc(C(=O)NCCCCNC(=O)c2ccc(OC)c(OC)c2)cc1OC,43.0%,10.4%,.,1.1,.,.
O=c1oc2cc(O)ccc2c2ccccc12,2µM*,7.4%,-10.0%,-3.8,-0.3%,-16.5%
Oc1c(C(Nc2cccc(C(F)(F)F)c2)c2cccnc2)ccc2cccnc12 (centres undefined),8.91µM*,?,?,-8.1,-2.0%,-21.8%
COc1ccc(N2Cc3cccc(C(=O)N4CCOCC4)c3C2=O)cc1,-2.8%,16.3%,-15.5%,1.6,2.6%,-9.4%
Cc1cc(F)ccc1NC(=O)CCS(=O)(=O)c1cccc2nsnc12,-8.6%[59 µM],.,-7.9%,.,-3.1%,-11.6%
COc1ccc(NC(=O)CCCC(=O)OCC(=O)c2cccc(OC)c2)cc1,13.2%[0.0925 µM],1.6%,.,.,.,.
O=C(c1ccccc1)N1CCN(CC(O)COCC2CC=CCC2)CC1 (centres undefined),-6.5%[59 µM],14.5%,-8.5%,1.6,-9.2%,-2.9%
CC(=O)N1CCN(CCN=CC2=C(O)CC(c3ccc(Cl)cc3)CC2=O)CC1 (centres undefined),50.1µM*,5.9%,-6.7%,5.4,7.9%,5.2%
CCOC(=O)C1=C(C)NC(C)=C(C(=O)OCC)C1C(=O)OCC(=O)NC1(C#N)CCCCC1,3.6%,.,.,.,.,.
COc1ccc(Cl)cc1N1C(=O)CN(Cc2cc(OC)c(OC)c(OC)c2)C1=S,35.5µM*,50.1µM*,.,-2.5,.,.
COc1ccc(CNS(=O)(=O)c2cnc(N)nc2)c(OC)c1,-3.8%[59 µM],.,-3.3%,.,-0.2%,-8.9%
COc1ccc(S(=O)(=O)Cc2ccc(C(=O)N3CCN(c4cc(Cl)ccc4C)CC3)o2)cc1,25.1µM*,-19.6%,?,-4.1,7.8%,-22.2%
CC1=CC(=O)c2ccccc2C1=O,8.91µM*,?,5.01µM*,-32.6*!,?,7.08µM*[quencher]
O=C(/C=C/c1ccc(Br)cc1)NC(=S)NNC(=O)c1ccco1,?,-2.5%,15.8µM*,-0.1,1.4%,-29.3%
Cc1cccc(C)c1OC(=O)CSc1nnc(-c2ccc3c(c2)OCO3)o1,-8.4%[59 µM],.,-0.1%,.,-1.1%,-2.1%
SMILES,G9a inh,Sfp PPTase inh,Tau fibril ThT,Coupling enz,Tau FP inhib,Tau fluor cs
CC(C)n1c(SCC(=O)Nc2nncs2)nnc1-c1ccco1,.,20µM*,.,.,.,.
Cc1ccc(C2(C)NC(=O)N(CC(=O)Nc3ccccc3N3CCCC3)C2=O)cc1 (centres undefined),39.8µM*,.,.,.,.,.
CN(C)CC(C)(C)CNC(=O)C1CCN(Cc2ccccc2O)CC1,10µM*,-19.3%,-11.5%,-0.4,-0.2%,-2.1%
Cc1ccc(NC(=O)C2CCCN(S(=O)(=O)c3ccc4[nH]c(=O)ccc4c3)C2)cc1Cl (centres undefined),-9.4%[59 µM],.,16.6%,.,-7.5%,-7.3%
CCOC(=O)CSc1nc(-c2ccncc2)ccc1C#N,7.9%[59 µM],14.8%,?,2.2,6.0%,-20.0%
FC(F)(F)c1ccccc1-c1nccc(NCc2cccs2)n1,-6.4%[0.501 µM],-10.9%,.,-4.3,.,.
COC(=O)Nc1ccc(=O)n(Cc2c(Cl)cccc2Cl)c1,70.8µM*,-10.3%,-8.0%,-18.2,-2.2%,-4.7%
CCn1c(-c2cc(C3CC3)nc3ccccc23)n[nH]c1=S,2.24µM*,-7.7%,-12.7%,2.8,3.7%,-1.8%
COc1ccc2nc(Nc3sc4c(c3C(N)=O)CCCC4)sc2c1,3.16µM*,44.7µM*,7.08µM*,2.9,1.7%,?
O=C(N/N=C/c1cc(Cl)cc([N+](=O)[O-])c1O)NC12CC3CC(CC(C3)C1)C2,10µM*,-1.5%,12.6µM*,3.0,3.4%,?
CC1(C)C(c2cccs2)=[N+]([O-])C2(CCCCC/C2=N\NC(N)=S)N1O (centres undefined),8.1%,89.1µM*,2.8%,-11.3,-1.5%,4.6%
CCOC(=O)c1ccc(N=Nc2c(C)c(C#N)c(O)[nH]c2=O)cc1,?,1.6%,1.41µM*,-1.0,-5.4%,-28.8%
CCOc1cc(/C=C2\C(=O)N(CCC#N)N=C2C)ccc1OCC(N)=O,70.8µM*,26.6%,-11.3%,-5.4,-5.4%,-3.4%
CCN(CC)S(=O)(=O)c1ccc(C(=O)NCCSc2c(-c3ccc(OC)cc3)[nH]c3ccccc23)cc1,-34.3%[59 µM],.,-2.5%,.,3.1%,3.98µM*[quencher]
COc1cccc(Nc2ncc3nc(-c4cn(C)c5ccccc45)c(=O)n(CCC#N)c3n2)c1,4.1%[0.501 µM],13.6%,.,0.1,.,.
O=C1CCCC/C1=C\Nc1ccc(O)cc1,0.891µM*,22.4µM*,15.8µM*,-68.0*,?,?
Cc1cccc(Nc2nc(C)nc3c2oc2ccccc23)c1,79.4µM*,?,.,-0.7,.,.
CCOC(=O)c1c(NC(=O)c2ccccc2Cl)sc2c1CCCC2,77.2%[59 µM],.,-0.6%,.,-0.5%,-2.3%
C=CCN=C1CCCc2c1[nH]c1ccc(C)cc21,2.0%,-16.7%,?,-11.0,6.6%,-12.9%
FC(F)(F)c1ccc2c(c1)NCC1CCCN21 (centres undefined),35.5µM*,-6.9%,?,-3.3,-16.8%,?
O=C(CSc1nc2ccccc2n1S(=O)(=O)c1ccccc1)N1CCCCC1,70.8µM*,7.1%,5.4%,-2.9,-5.5%,4.2%
CC(C(=O)Nc1cc([N+](=O)[O-])ccc1Cl)N1CCN(c2ccccc2)CC1 (centres undefined),9.8%[59 µM],4.9%,4.7%,-1.9,-1.2%,-2.2%
